Screening results: PubChem BioAssay, National Center for Advancing Translational Sciences (NCATS)
Only some compounds are listed: those with a hit (about 19% of all), similar ones and a draw of the others.
TDP1 cell CPT = DT40-hTDP1 cell growth loss with CPT | Potency, µM (top dose mostly 46.2 µM), for the others: top-dose activity change, negative = growth inhibition, most hits filed as inhibitors | AID 686979 | 420,000 compounds, 12% hits | chicken DT40 Tdp1-/-;hTDP1 cells + 20 nM CPT, ATP luminescence, 48 h; note: nearly all actives have a fitted effect of over 55% in size
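Chicken DT40 Tdp1-/- cells complemented with human TDP1, 400 cells/well, exposed to compounds plus 20 nM camptothecin for at least 48 h at 37 C; viability read as ATP content by CellTiter-Glo luminescence.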
TDP1 cell noCPT = qHTS for Inhibitors of human tyrosyl-DNA phosphodiesterase 1 (TDP1): qHTS in cells in absence of CPT. DT40 Tdp1-/- hTDP1 cells, no CPT, ATP luminescence, 48 h. Potency, µM (series often up to 46.2 µM), inactives show at the top dose activity change, negative = growth inhibition, most hits filed as inhibitors. 420,000 compounds, 15% hits. AID 686978, 2013; note: nearly all actives have a fitted effect of over 55% in size
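Chicken DT40 Tdp1-/- cells stably complemented with human TDP1 were seeded at 400 cells/well with DMSO in place of 20 nM camptothecin. After compound pinning, cells grew at least 48 hr at 37 °C; viability read by CellTiter-Glo luminescence.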
RORgamma inh = blocks mouse ROR gamma transcriptional activity. Potency, µM (series often up to 53.6 µM), without a hit: top-dose activity change, negative = inhibition, hits mostly inhibitors. 310,000 compounds, 5.4% hits. Drosophila S2 Gal4-RORgamma UAS-luciferase reporter, 20 h; note: nearly all actives have a fitted effect of over 60% in size
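Luciferase reporter read in Schneider cells carrying Gal4-RORγ (mouse) and UAS-Photinus luciferase; cells given compound 1 h before 700 uM copper sulfate induction, then incubated 20 h at ambient temperature.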
Gal4-VP16 FLuc = counter-screen for ROR gamma inhibitors: Gal4-VP16 reporter; Drosophila S2 Gal4-VP16 UAS-luciferase, luminescence, 20 h; Potency, µM (highest dose often 53.6 µM), for the others: at the top dose activity, negative = inhibition, actives largely listed as inhibitors; 310,000 compounds, 3.5% hits; AID 2546;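 note: Gal4-VP16 expression switched on by copper sulfate through the metallothionein promoter; nearly all actives have a fitted effect of over 50% in size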
TDP1 block = blocks human tyrosyl-DNA phosphodiesterase 1; Q9NUW8; recombinant TDP1, AlphaScreen DNA substrate cleavage; Potency, µM (top dose mostly 130 µM), without a hit: at the highest dose activity change, negative = inhibition, usual class: inhibitors; 350,000 compounds, 0.28% hits; note: nearly all actives have a fitted effect of over 40% in size
Target sequence (Q9NUW8 whole entry, looked up): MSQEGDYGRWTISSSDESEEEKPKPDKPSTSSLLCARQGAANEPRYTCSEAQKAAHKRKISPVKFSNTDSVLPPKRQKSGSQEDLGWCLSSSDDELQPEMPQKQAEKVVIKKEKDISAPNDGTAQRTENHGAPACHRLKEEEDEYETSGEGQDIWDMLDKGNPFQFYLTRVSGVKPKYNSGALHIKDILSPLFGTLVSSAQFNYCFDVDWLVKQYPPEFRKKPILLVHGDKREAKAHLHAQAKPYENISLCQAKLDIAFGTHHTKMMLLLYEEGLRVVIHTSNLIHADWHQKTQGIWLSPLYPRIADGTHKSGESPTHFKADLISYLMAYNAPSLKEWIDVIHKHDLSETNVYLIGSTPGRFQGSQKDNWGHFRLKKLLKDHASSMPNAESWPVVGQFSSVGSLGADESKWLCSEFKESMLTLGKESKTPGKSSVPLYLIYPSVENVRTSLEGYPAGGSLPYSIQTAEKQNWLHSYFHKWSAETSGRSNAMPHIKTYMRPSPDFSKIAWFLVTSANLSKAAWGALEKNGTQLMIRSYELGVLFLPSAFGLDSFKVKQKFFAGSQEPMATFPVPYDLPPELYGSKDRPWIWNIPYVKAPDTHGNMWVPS
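Steps: enzyme plus compound, 15 min RT; add biotin/phosphotyrosine-FITC oligonucleotide (15 nM final), react 5 min; add donor/acceptor beads (10 ug/ml final), 10 min; read AlphaScreen. Tdp1 at 1 nM final.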
An asterisk follows results filed as active; ? = inconclusive; . = no result given; [ ] = remark or other dose. Calls come from the whole dose curve; as a rule, active = well fitted curve in the direction sought with a large enough effect; inconclusive = small, poorly fitted or top-dose-only effect, or another doubt; inactive = no such curve, though single readings can be large; an effect the other way counts as inactive or inconclusive. % is set by controls: 0 for no effect and ±100 for the full control effect; potency is the fitted concentration of half-maximal effect.

SMILES	TDP1 cell CPT	TDP1 cell noCPT	RORgamma inh	Gal4-VP16 FLuc	TDP1 block
CC(=O)N(C1=C(N)C(=O)c2ccccc2C1=O)c1ccccc1	23µM*	13µM*	-33%	-26%	.
C/C=C/c1ccc(OCCn2nnc3ccccc32)c(OC)c1	18µM*	15µM*	?	?	.
CCCCc1ccc(N=N/C(C(=O)Nc2ccc(NC(C)=O)cc2OC)=C(/C)O)cc1	?	?	-19%	10%	12%
COc1ccc(-c2onc(C)c2-c2ccc(C(=O)OC(C)C)o2)c(O)c1	21µM*	16µM*	14%	-30%	7%
COC(=O)c1sccc1NC(=O)CN(C)NS(=O)(=O)c1ccc([N+](=O)[O-])cc1	?	?	-1%	-4%	5%
O=C(CN1C(=O)COc2ccccc21)Nc1ccccc1F	1%	-11%	-20%	-1%	.
C#CCSC1=C(C#N)C(c2cccs2)C(C(=O)OCC)=C(C)N1 (configuration not stated)	?	?	23%	?	2%
CCCCNC(=O)c1nn(C)c2c1CSc1ccccc1-2	16µM*	?	.	.	14%
COc1cccc(CCNC(=O)c2cc(COc3cccc(OC)c3)on2)c1	?	16µM*	.	.	.
CN(c1ccc(C(=O)N2CCCCCC2)cc1)S(=O)(=O)c1ccccc1	13µM*	8.2µM*	.	.	1%
O=C(NNC(=S)NC(=O)c1ccccc1)c1ccc([N+](=O)[O-])cc1	13µM*	12µM*	3.5µM*	1.4µM*	.
O=C(CSc1nnc(-c2cccc(S(=O)(=O)N3CCCC3)c2)n1-c1ccccc1)Nc1ccc(C(=O)O)cc1	-22%	1%	4%	0%	79µM*
NC(=O)c1ccc([N+](=O)[O-])cc1Cl	-17%	-16%	-11%	-2%	2%
COCCN1C(=O)c2ccccc2C(C(=O)NCCCN2CCCC2)C1c1c[nH]c2ccccc12 (configuration not stated)	?	26µM*	-2%	-10%	5%[56.1 µM]
C/C=C/CC(C)C(O)C1C(=O)NC(CC)C(=O)N(C)CC(=O)N(C)C(CC(C)C)C(=O)NC(C(C)C)C(=O)N(C)C(CC(C)C)C(=O)NC(C)C(=O)NC(C)C(=O)N(C)C(CC(C)C)C(=O)N(C)C(CC(C)C)C(=O)N(C)C(C(C)C)C(=O)N1C (configuration not stated)	.	.	-1%	-19%	10%
COc1cccc(NC(=O)c2ccco2)c1	-18%	-28%	6%	-3%	5%
Cc1csc(CNc2ncnc3ccc(-c4ccc5c(c4)OCCO5)cc23)c1	.	.	.	.	1%
CCOc1ccc(CC(=O)N2N=C(C)CC2(O)C(F)(F)F)cc1 (configuration not stated)	18µM*	5.8µM*	1.6µM*	5µM*	-5%
O=C(N/N=C/C(Br)=C\c1ccccc1)c1n[nH]c2c1CCC2	0.23µM*	0.23µM*	?	-73%	4%
Cc1cc(Br)cn2c(CC(C)(C)C)c(-c3cccc(Cl)c3)nc12	-13%	?	.	.	.
Cc1cc(C)n2cc(CSc3nnc(-c4ccccc4)c(-c4ccccc4)n3)nc2n1	21µM*	23µM*	.	.	.
Cc1ccc(NC(=O)CSCC(=O)NCc2cccc(C(F)(F)F)c2)cc1	?	-22%	.	.	-12%[0.505 µM]
Cc1nc2c(C(=O)NCCCN(CC(C)C)CC(C)C)cnn2c(C)c1Cc1c(F)cccc1Cl	23µM*	21µM*	.	.	5%
CC1=C(N2CCOCC2)CCC1=O	-7%	-2%	.	.	.
CN(CCOc1cccc(C(F)(F)F)c1)Cc1ccccc1	?	?	14%	-3%	0%
SMILES	TDP1 cell CPT	TDP1 cell noCPT	RORgamma inh	Gal4-VP16 FLuc	TDP1 block
Cc1c(Cl)cccc1Nc1ncccc1C(=O)O	?	?	?	-1%	6%
Cc1ccc(-c2nnc(NCc3nc4ccccc4[nH]3)c3ccccc23)cc1S(=O)(=O)N(C)C	10µM*	23µM*	-2%	3%	5%
Cc1ccc(S(=O)(=O)N(CC(=O)Nc2cccc([N+](=O)[O-])c2)C(=O)N2CCN(C)CC2)cc1	1%	-8%	.	.	.
[O-]/C(=C(\C(=S)Nc1cccc2ccccc12)[n+]1ccccc1)c1ccc2c(c1)OCCO2	?	-16%	13µM*	?	9%
CCc1cc2c(=O)n(-c3ccc(Br)cc3)cnc2s1	-3%	-21%	?	22%	3%
C#Cc1ccc([C@H]2C=C(C(=O)N3CCOCC3)O[C@@H](OCc3ccc(CO)cc3)C2)cc1	-28%	-22%	10%	-1%	5%
Cc1ccc(S(=O)(=O)N2CCN(C(=O)C(C)Cn3nc(C)c(C)c3C)CC2)cc1C (configuration not stated)	-14%	-13%	-21%	-18%	1%
CSc1cccc(N2CC(C(=O)Nc3cccc(S(=O)(=O)N4CCCC4)c3)CC2=O)c1 (configuration not stated)	21µM*	15µM*	.	.	1%
Cc1ccc(C)c(N2CCN(c3nc4ccccc4c(=O)n3-c3ccc(Cl)cc3)CC2)c1	5.8µM*	21µM*	.	.	-5%
Cc1cccc(CN2CCN(CC(=O)NCCCN3CCCC3=O)C2=O)c1	4%	6%	-21%	-1%	5%
COc1ccccc1NC(=O)C1=C(C)Nc2nc(SCc3ccccc3C)nn2C1CC(C)C (configuration not stated)	-73%	21µM*	.	.	0%
COc1ccccc1N1CCN(C(=O)c2oc3ccc(F)cc3c2C)CC1	21µM*	16µM*	14%	-1%	-1%
O=C(NCCCN1CCCC1=O)[C@H](CSCc1ccccc1)N1Cc2ccccc2C1=O	-9%	24%	32%	-2%	-3%
O=C(Nc1ccc2nc(C(F)(F)F)[nH]c2c1)[C@@H]1O[C@H](CO)[C@@H](O)[C@H]1O	3%	-7%	.	.	.
Cc1ccccc1C1CC(c2ccc(Br)cc2)Nc2nc(N)nn21 (configuration not stated)	-22%	-28%	?	5%	3%
Cc1nc(-c2c(-c3ccc(O)cc3O)noc2C(F)(F)F)cs1	18µM*	16µM*	-10%	?	5%
CCOc1ccc(N=CNc2ccc(OCC)cc2)cc1	8%	-6%	-15%	1%	.
NC(=O)c1cc(Br)cc2c3c([nH]c12)CCCC3	18µM*	23µM*	-12%	18µM*	10%
CCOc1ccc(CCNC(=O)c2ccc(CS(=O)(=O)Cc3ccccc3Cl)o2)cc1OCC	16µM*	23µM*	.	.	12%
Cc1ccc(/C=N/Nc2nc(Cl)c(Cl)cc2Cl)s1	-6%	-2%	11µM*	?	5%
O=c1c2c3c(sc2ncn1/N=C/c1ccc([N+](=O)[O-])o1)CCCC3	2.6µM*	2.3µM*	-19%	-28%	3%
